14 compounds from PubChem BioAssay can be followed below.

Experiment [1] can be described thus: inhibitors of TNFa-induced NFkB p65 translocation, primary screen, imaging, HUVEC, MLSMR starter and 10KST1 sets (AID 438;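 active means inhibition above 20% together with a positive visual image hit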;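 further: compound added about 3h40 before a 20 min TNFalpha stimulation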;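 on inhibition: signal is the nuclear over cytoplasmic p65 intensity ratio per well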). The conditions noted are these: HUVEC TNFa-induced p65 nuclear translocation; cell count: measured here: nuclei count (cytotoxicity indicator), at 2.08 µM; inhibition: at 2 µM, stronger effect = higher value, 0% TNFa-plus-vehicle, 100% no-TNFa wells.

A short description of experiment [2]: inhibitors of mutant huntingtin aggregation, primary screen, imaging, exon1htt(103Q)mCFP cells, high-content imaging (AID 483;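 active means visual image review flags a hit and inhibition of aggregation exceeds 20%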;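 further: compound exposure lasted 3 days before fixation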;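 on nuclei count: percent of the per-plate median nuclei count of sample wells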). The conditions noted are these: exon1htt(103Q)mCFP cell line, aggregate imaging, at 2 µM; inhibition of aggregation: stronger effect = higher value; nuclei count: measured here: cell count, toxicity.
The nature of experiment [3]: inhibitors of E-selectin induction by TNFa, primary screen, imaging, HUVEC, immunofluorescence, MLSMR starter and 10KST1 sets (AID 487;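 active means visually confirmed hit in the image check and inhibition above 20%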;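 on inhibition: signal is fraction of cell area covered by stained E-selectin grains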;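 on nuclei count: 100% = median nuclei count of all wells on the same plate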). As to conditions: HUVEC TNFalpha-induced E-selectin immunofluorescence imaging, at 2 µM; inhibition: stronger effect = higher value; nuclei count: measured here: cell number, toxicity.
The target in experiment [4] is Voltage-gated potassium channel subunit beta-2 (Rattus norvegicus) (UniProt P62483). The experiment in a line: KvBeta enzyme negative modulators, primary screen, biochemical, NADPH fluorescence (AID 622;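 active means fluorescence slope higher than the sample average by over 3 SD, cut at about -0.22 in these data, passing the limit was not always enough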;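 further: slope of raw intensity against log time taken from 70 to 1610 s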). As to conditions: recombinant KvBeta, 4-cyanobenzaldehyde reduction, at 10 µM, stronger effect = higher value.
Voltage-gated potassium channel subunit beta-2 (Rattus norvegicus), sequence (P62483 whole entry, looked up): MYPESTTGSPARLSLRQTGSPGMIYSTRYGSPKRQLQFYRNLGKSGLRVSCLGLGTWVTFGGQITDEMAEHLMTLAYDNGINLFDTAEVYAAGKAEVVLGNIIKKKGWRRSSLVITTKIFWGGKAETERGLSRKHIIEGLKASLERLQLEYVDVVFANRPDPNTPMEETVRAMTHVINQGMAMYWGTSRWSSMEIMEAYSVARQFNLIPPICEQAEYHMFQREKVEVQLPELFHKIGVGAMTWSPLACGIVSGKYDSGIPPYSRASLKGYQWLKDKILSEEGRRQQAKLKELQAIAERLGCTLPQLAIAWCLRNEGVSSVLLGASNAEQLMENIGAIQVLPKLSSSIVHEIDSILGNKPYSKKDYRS
The target is the same in experiment [5]. As to the kind of experiment: KvBeta positive modulators, primary screen, biochemical, NADPH fluorescence (AID 623).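 Further: fluorescence intensity change per second fitted from 20 to 320 s.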 The conditions noted are these: Recombinant KvBeta, NADPH fluorescence decrease slope, 10 min; at 10 µM; stronger effect = lower value.
Experiment [6] deals with Alpha-2C adrenergic receptor (Homo sapiens) (UniProt P18825). As to the kind of experiment: modulators of alpha2C/GIRK thallium flux, primary screen, cell-based, HEK293 alpha2C/GIRK1/2 (AID 624;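 active means fluorescence slope after compound addition differing from the mean of all screened samples at 99.7% confidence, in either direction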;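 further: slope of fluorescence ratio to pre-addition baseline per second over 15 to 24 s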). The conditions noted are these: thallium flux BTC fluorescence, at 10 µM, actives lie on both sides.
Alpha-2C adrenergic receptor (Homo sapiens), sequence (P18825 whole entry, looked up): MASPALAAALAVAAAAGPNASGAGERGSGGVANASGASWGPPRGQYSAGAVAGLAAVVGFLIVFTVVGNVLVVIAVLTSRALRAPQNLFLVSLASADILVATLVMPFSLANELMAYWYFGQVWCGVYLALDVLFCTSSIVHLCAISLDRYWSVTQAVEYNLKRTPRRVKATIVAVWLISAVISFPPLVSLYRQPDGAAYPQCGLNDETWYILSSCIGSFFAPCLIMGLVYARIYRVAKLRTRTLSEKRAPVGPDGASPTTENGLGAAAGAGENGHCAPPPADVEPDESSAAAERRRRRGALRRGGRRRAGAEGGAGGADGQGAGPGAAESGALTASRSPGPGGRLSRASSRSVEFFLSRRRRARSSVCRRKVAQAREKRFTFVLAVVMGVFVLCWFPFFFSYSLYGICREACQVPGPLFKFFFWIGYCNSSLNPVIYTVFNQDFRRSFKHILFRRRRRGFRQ
Experiment [7] is described as follows: inhibitors of Sendai virus-induced IRF3 signaling, primary screen, TLR/RLR signaling modifier project, cell-based, Sendai virus stimulus, luciferase, 10K MLSCN set (AID 602276;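 active means inhibition at or above 50% at 10 µM; inactive means inhibition below 50%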;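 further: firefly luciferase from ISG56 promoter only with Renilla not read in this screen; 0% = Sendai virus plus DMSO and 100% = medium plus DMSO without virus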). The conditions noted are these: HEK293 RL24 IRF3 luciferase reporter, at 10 µM, stronger effect = higher value. A general note: Reporter assays use an easily measured gene product as a stand-in for the process of interest.

The nature of experiment [8]: inhibitors of poly I:C-induced TLR3 signaling, primary screen, cell-based, poly I:C stimulus, luciferase, 10K MLSCN set (AID 602277;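 active means inhibition of the reporter signal at or above 50%; inactive means inhibition below 50%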). As to conditions: HEK293-TLR3 RL24 IRF3 luciferase reporter, at 10 µM, stronger effect = higher value.

Calls of active or inactive are those of the source.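 How the source made its calls, unless noted: active means NADPH fluorescence slope more negative than the mean of all samples by about 3 SD, 99.7% confidence; inactive means the rest.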

The inhibition is the change of the read-out against control, counted positive when it falls.

Turning to `COCCn1nnnc1C(c1cc2ccc(OC)cc2[nH]c1=O)N1CCc2ccccc2C1` (centres undefined), the cell count in experiment [1] amounted to 454. The inhibition in experiment [1] is 7.5% (inactive); in experiment [3], -43% (inactive); in experiment [7] it was 29.3% (inactive); in experiment [8] it was 37.8% (inactive). Moreover, in experiment [2], the inhibition of aggregation is -1.5% (inactive). Also, the values for the nuclei count in experiment [2] and in experiment [3] were 86.9% and 95.9%, respectively. The fluorescence slope in experiment [4] was -0.503 (inactive). Further, in experiment [5], the NADPH fluorescence slope was -1.3e-05 (inactive). Further, the slope in experiment [6] was 0.00527 (inactive).
Consider `COc1ccc(S(=O)(=O)N2CCCC2C(=O)Nc2ccc(O)cc2)cc1` (centres undefined), for which, in experiment [1], the cell count turned out to be 601. In addition, the inhibition in experiment [1] was 7.1% (inactive); in experiment [3], -23.4% (inactive); in experiment [7] it was 1.14% (inactive); in experiment [8] it was 12.2% (inactive). Besides, the inhibition of aggregation in experiment [2] is -21.9% (inactive). The nuclei count amounted to 110% in experiment [2] and 111% in experiment [3]. Further, the fluorescence slope in experiment [4] was -0.535 (inactive). Further, the NADPH fluorescence slope in experiment [5] is -2e-05 (inactive). For the same compound, the slope in experiment [6] is 0.00566 (inactive).
As for `CCc1cccc(NC(=O)CN(C)S(=O)(=O)c2cccc3nsnc23)c1`, the cell count in experiment [1] came out at 337. For the same compound, the inhibition in experiment [1] was -6.3% (inactive); in experiment [3], -68.8% (inactive); in experiment [7], 10.2% (inactive); in experiment [8], 8.03% (inactive). For the same compound, the inhibition of aggregation in experiment [2] is 7.8% (inactive). Further, the nuclei count in experiment [2] was found to be 94%; in experiment [3] it was 120%. For the same compound, the fluorescence slope in experiment [4] is -0.35 (inactive). In addition, in experiment [5], the NADPH fluorescence slope was -6.7e-05 (inactive). Besides, the slope in experiment [6] is 0.0056 (inactive).
On to `CCCNC(=O)C1CCN(S(=O)(=O)c2ccc3nc4c(c(C(=O)O)c3c2)CCCCC4)CC1`, for which, in experiment [1], the cell count was determined as 637. Further, the inhibition was 1.3% (inactive) in experiment [1], -26.6% (inactive) in experiment [3], 8.11% (inactive) in experiment [7] and 12.8% (inactive) in experiment [8]. Also, the inhibition of aggregation in experiment [2] is -1.8% (inactive). Also, the nuclei count is 119% in experiment [2] and 118% in experiment [3]. Besides, the fluorescence slope in experiment [4] was -0.531 (inactive). Besides, in experiment [5], the NADPH fluorescence slope was 2e-05 (inactive). For the same compound, the slope in experiment [6] is 0.00704 (inactive).
For the compound `COc1ccc(-n2c(=O)cc(N3CCN(Cc4ccccc4)CC3)[nH]c2=O)cc1`, in experiment [1], the cell count was found to be 672. In addition, the inhibition in experiment [1] is -2.4% (inactive); in experiment [3], 26.6% (inactive); in experiment [7], 12.1% (inactive); in experiment [8], 18.9% (inactive). Besides, in experiment [2], the inhibition of aggregation is -0.4% (inactive). For the same compound, the nuclei count in experiment [2] stood at 119%; in experiment [3], 108%. In addition, in experiment [4], the fluorescence slope is -0.621 (inactive). Also, in experiment [5], the NADPH fluorescence slope is 1.9e-05 (inactive). In experiment [6], the slope was 0.00623 (inactive).
Turning to `Cn1c(SCC(=O)Nc2ccc(F)cc2)nnc1-c1cccnc1`, the cell count in experiment [1] is 660. Besides, the inhibition is -1.1% (inactive) in experiment [1], -57.8% (inactive) in experiment [3], -0.187% (inactive) in experiment [7] and 21.7% (inactive) in experiment [8]. In addition, in experiment [2], the inhibition of aggregation was 5.2% (inactive). Also, the nuclei count was determined as 90.3% in experiment [2] and 110% in experiment [3]. Moreover, the fluorescence slope in experiment [4] was -0.578 (inactive). The NADPH fluorescence slope in experiment [5] was -4.7e-05 (inactive). Besides, the slope in experiment [6] was 0.00652 (inactive).
As to `Cc1ccccc1NC(=O)C1CCCN(S(=O)(=O)c2cccc3cccnc23)C1` (centres undefined), the cell count in experiment [1] worked out at 613. Further, the inhibition in experiment [1] was 6.8% (inactive); in experiment [3], -45.4% (inactive); in experiment [7] it was 1.01% (inactive); in experiment [8], 13.7% (inactive). For the same compound, the inhibition of aggregation in experiment [2] was 21% (inactive). The nuclei count came to 71.1% in experiment [2] and 112% in experiment [3]. Moreover, in experiment [4], the fluorescence slope is -0.554 (inactive). For the same compound, the NADPH fluorescence slope in experiment [5] was 1.2e-05 (inactive). Moreover, the slope in experiment [6] is 0.00703 (inactive).
For the compound `COc1ccc(-n2c(N)c(C(=O)NCc3ccco3)c3nc4ccccc4nc32)c(OC)c1`, in experiment [1], the cell count is 737. The inhibition is -6% (inactive) in experiment [1], 27.3% (inactive) in experiment [3], 6.27% (inactive) in experiment [7] and 7.88% (inactive) in experiment [8]. Also, the inhibition of aggregation in experiment [2] is -0.1% (inactive). The results for the nuclei count in experiment [2] and in experiment [3] were 97.9% and 102%, respectively. In addition, the fluorescence slope in experiment [4] is -0.246 (inactive). Also, in experiment [5], the NADPH fluorescence slope is -4.5e-06 (inactive). Also, the slope in experiment [6] was 0.00521 (inactive).
Consider `CCOc1ccc2cc(C#N)c(SCC(=O)N3CCC(C)CC3)nc2c1`, for which, in experiment [1], the cell count stood at 447. Also, the inhibition in experiment [1] was 0.5% (inactive); in experiment [3] it was -92.8% (inactive); in experiment [7], 18.2% (inactive); in experiment [8] it was 7.14% (inactive). In addition, the inhibition of aggregation in experiment [2] is 6% (inactive). In addition, the nuclei count is 107% in experiment [2] and 138% in experiment [3]. Moreover, in experiment [4], the fluorescence slope was -0.242 (inactive). Besides, the NADPH fluorescence slope in experiment [5] is 2.6e-06 (inactive). Further, the slope in experiment [6] is 0.00566 (inactive).
As for `Cc1ccc(C)c(N2CCN(CCCNC(=O)Cn3cc4c(n3)CCC(C)C4)CC2)c1` (centres undefined), the cell count in experiment [1] amounted to 554. The inhibition in experiment [1] is 9.9% (inactive); in experiment [3] it was 29.9% (inactive); in experiment [7], 13.6% (inactive); in experiment [8] it was 41% (inactive). Further, the inhibition of aggregation in experiment [2] is -8.9% (inactive). Also, the nuclei count turned out to be 90.9% in experiment [2] and 106% in experiment [3]. Besides, the fluorescence slope in experiment [4] is -0.574 (inactive). Moreover, the NADPH fluorescence slope in experiment [5] was -2.4e-05 (inactive). Besides, the slope in experiment [6] was 0.00559 (inactive).
Take `CCCCOC(=O)C1=C(C)Nc2ncnn2C1c1cccc(OC)c1OC` (centres undefined): the cell count in experiment [1] was found to be 655. For the same compound, the inhibition in experiment [1] was 12.8% (inactive); in experiment [3] it was -71.2% (inactive); in experiment [7], 12.8% (inactive); in experiment [8], 9.22% (inactive). The inhibition of aggregation in experiment [2] was -20.9% (inactive). Moreover, the nuclei count in experiment [2] is 113%; in experiment [3], 111%. Moreover, in experiment [4], the fluorescence slope is -0.403 (inactive). Further, in experiment [5], the NADPH fluorescence slope was -4e-05 (inactive). The slope in experiment [6] is 0.00417 (inactive).
Turning to `COc1ccc(OCC(=O)Nc2ccc(N3CCOCC3)c(Cl)c2)cc1`, the cell count in experiment [1] is 651. Besides, the inhibition was 7.5% (inactive) in experiment [1], -144% (inactive) in experiment [3], 10.5% (inactive) in experiment [7] and 5.62% (inactive) in experiment [8]. Moreover, the inhibition of aggregation in experiment [2] was -18.9% (inactive). Besides, the nuclei count came out at 101% in experiment [2] and 109% in experiment [3]. For the same compound, in experiment [4], the fluorescence slope is -0.488 (inactive). Also, the NADPH fluorescence slope in experiment [5] was -1.5e-05 (inactive). For the same compound, the slope in experiment [6] is 0.00692 (inactive).
On to `NC(=O)C1CCN(c2nc(-c3ccccc3)nc3ccccc23)CC1`, for which, in experiment [1], the cell count was 554. In addition, the inhibition in experiment [1] was -15.4% (inactive); in experiment [3], 49.5% (inactive); in experiment [7] it was 10% (inactive); in experiment [8], 8.01% (inactive). Besides, in experiment [2], the inhibition of aggregation is 2% (inactive). Besides, the nuclei count in experiment [2] worked out at 116%; in experiment [3], 92.8%. Besides, the fluorescence slope in experiment [4] is -0.46 (inactive). In experiment [5], the NADPH fluorescence slope is -6.1e-05 (inactive). The slope in experiment [6] is 0.00467 (inactive).
For the compound `Cc1ccccc1Cn1c(=O)c2c(nc3n2CCCN3Cc2ccccc2)n(C)c1=O`, the cell count in experiment [1] came out at 348. Further, the inhibition in experiment [1] was 7.4% (inactive); in experiment [3], -25.1% (inactive); in experiment [7] it was 22.9% (inactive); in experiment [8] it was 19.5% (inactive). For the same compound, the inhibition of aggregation in experiment [2] was 7.4% (inactive). Further, the nuclei count in experiment [2] amounted to 97.8%; in experiment [3], 120%. Moreover, the fluorescence slope in experiment [4] is -0.478 (inactive). In addition, the NADPH fluorescence slope in experiment [5] was -7.4e-06 (inactive). Further, the slope in experiment [6] is 0.00418 (inactive).
